# ELG1 DNA repair: inhibitors of ELG1-dependent DNA repair in HEK293T cells; AID 504467; Potency, µM (titrated, usually from 46.1 µM), for inactives: at the top dose activity change, negative = inhibition, usual class: inhibitors; HEK293T ELG1-luciferase reporter, luminescence, 16 h; DNA damage induced by 5-fluorouridine; actives 2.3% (n = 330,000); also: % is scaled to controls: 0 for no effect and ±100 for the full control effect; nearly all actives have a fitted effect of over 55% in size
#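 Quantitative HTS, concentration-response format. 2,000 cells/well co-treated with 5-fluorouridine and compound, 16 hr in 5% CO2 at 37 °C; ONE-Glo luminescence read after 30 min.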
# Rango release inh: inhibitors of RanGTP-induced Rango-importin beta complex dissociation | O95149+P62826 | Biochemical FRET Rango-importin beta, RanGTP-induced dissociation | Potency, µM (titrated, usually from 46.1 µM), inactives show top-dose activity change, negative = inhibition | actives 0.071% (n = 340,000); calls by dose curve; also: % of control where 0% means no effect; nearly all actives have a fitted effect of over 45% in size
#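 FRET read at 45 min, room temperature: inhibitors block the CFP/YFP signal rise when RanGTP (0.6 uM Ran, 2 mM GTP, 0.2 uM RCC1) frees Rango (0.1 uM) from importin beta (0.25 uM). Pre-read after 5 min compound exposure flags interference.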
# PKM2 activator: PKM2 (human) enzyme activation; P14618; purified PKM2, Kinase-Glo ATP luminescence, activation; response scale: 0% is enzyme alone, no compound; Potency, µM (titrated, usually from 57.5 µM), inactives show top-dose activation, hits mostly activators; actives 0.34% (n = 260,000); also: % is scaled to controls: 0 for no effect and ±100 for the full control effect; nearly all actives have a fitted effect of over 55% in size
#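 hPK-M2, >95% pure; 0.1 mM ADP / 0.5 mM PEP final; imidazole pH7.2 buffer w/ 7 mM MgCl2, 50 mM KCl; 1 h RT; Kinase-Glo lum. Intermediate enzyme activity for dual inhibitor/activator qHTS.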
# Rango complex inh: inhibitors of Rango-importin beta complex formation; Q14974; Rango CFP/YFP FRET sensor + importin beta, 45 min; Potency, µM (top dose mostly 92.2 µM), for the others: at the highest dose inhibition of complex formation; actives 0.031% (n = 340,000); calls by dose curve;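 also: 0% = DMSO wells and 100% = buffer wells lacking importin beta; nearly all actives have a fitted effect of over 15% in size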
#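 FRET biosensor (snurportin 1 IBB flanked by EYFP and cerulean), 50 nM, with compound 5 min, then 0.125 microM importin beta in PBS, 1 mM DTT, 0.02% Tween-20, 0.1% BSA. CFP/YFP ratio read after 45 min at room temperature; pre-read flags interference.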
# Tb PFK block: inhibitors of T. brucei phosphofructokinase; O15648; T. brucei PFK, ADP-Glo luminescence; Potency, µM (doses to about 57.5 µM), for the others: at the highest dose activity, negative = inhibition, most hits filed as inhibitors; actives 0.17% (n = 330,000); AID 485367;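 also: 0% = uninhibited 1x PFK enzyme wells and -100% = no-enzyme wells; nearly all actives have a fitted effect of over 60% in size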
#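 In TEA buffer at pH 8.0 with 5 mM MgCl2, enzyme (1.25 nM) converted F6P (0.5 mM) and ATP (0.1 mM) for 45 min at room temperature. ADP product was read by luciferase luminescence.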
# PGK inhibitor: T. brucei PGK inhibition | Potency, µM (titrated, usually from 57.5 µM), for the others: at the highest dose activity change, negative = inhibition, hits mostly inhibitors | PGK/GAPDH coupled, Kinase-Glo luminescence, 60 min | actives 0.043% (n = 380,000) | AID 602233; also: % is scaled to controls: 0 for no effect and ±100 for the full control effect; nearly all actives have a fitted effect of over 60% in size
# Target sequence (P07378 whole entry, looked up): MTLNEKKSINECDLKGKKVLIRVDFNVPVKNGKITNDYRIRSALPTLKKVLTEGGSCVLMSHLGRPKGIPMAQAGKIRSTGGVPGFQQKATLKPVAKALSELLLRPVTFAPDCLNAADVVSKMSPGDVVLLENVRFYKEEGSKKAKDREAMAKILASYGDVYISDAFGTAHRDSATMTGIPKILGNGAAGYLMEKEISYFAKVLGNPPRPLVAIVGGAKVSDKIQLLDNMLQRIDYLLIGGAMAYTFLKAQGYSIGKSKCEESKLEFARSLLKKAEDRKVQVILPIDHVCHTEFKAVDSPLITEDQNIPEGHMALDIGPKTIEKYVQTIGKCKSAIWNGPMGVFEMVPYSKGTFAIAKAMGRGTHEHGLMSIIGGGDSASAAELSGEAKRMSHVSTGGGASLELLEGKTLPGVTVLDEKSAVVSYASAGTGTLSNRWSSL
#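 Recombinant glycosomal PGK reaction used 1,3-bisphosphoglycerate generated in-well by GAPDH (100nM final) in 100mM TEA pH 7.6, 5mM MgCl2, 0.01% Tween-20. After 60 minutes at room temperature, ATP was read by Kinase-Glo Plus luminescence end-point.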
# ELG1 FLuc counter: luciferase inhibition in cell-free luciferin readout for ELG1 hits | Potency, µM (series often up to 46.1 µM), without a hit: top-dose activity change, negative = inhibition, actives largely listed as inhibitors | shares compounds with ELG1 DNA repair | AID 624247 | cell-free firefly luciferase luminescence counter-screen, ViewLux | actives 3% (n = 350); also: % is scaled to controls: 0 for no effect and ±100 for the full control effect
# ELG1-Luc inh: inhibits ELG1-dependent DNA repair in HEK293T cells, confirmed | AID 624248 | actives 68% (n = 670) | HEK293T ELG1-luciferase levels, luminescence; cells co-treated with 5-fluorouridine | shares compounds with ELG1 DNA repair | Potency, µM (series often up to 46.1 µM), for the others: top-dose activity change, negative = inhibition, actives largely listed as inhibitors; also: % is scaled to controls: 0 for no effect and ±100 for the full control effect; nearly all actives have a fitted effect of over 55% in size
# ELG1 MMS Luc: MMS-stimulated human ELG1 repair inhibition, confirmed | Potency, µM (top dose mostly 46.1 µM), without a hit: top-dose activity change, negative = inhibition, most hits filed as inhibitors | actives 53% (n = 670) | HEK293T luciferase-tagged ELG1 level, MMS stimulated | AID 624249 | shares compounds with ELG1 DNA repair; also: % is scaled to controls: 0 for no effect and ±100 for the full control effect; nearly all actives have a fitted effect of over 60% in size
# ELG1 5-FU: confirmation of ELG1 repair inhibitors: viability with 5FU. shares compounds with ELG1 DNA repair. cell viability with 5-FU, ELG1-dependent repair. Potency, µM (top dose mostly 46.1 µM), without a hit: at the highest dose activity change, negative = viability loss, most hits filed as cytotoxic. 670 tested, under 10 active;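 also: ELG1-luc HEK293T cells cotreated with 5-fluorouridine at 10 µM final; viability measured 16 h after compound addition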
# ELG1 MMS cell: confirmation of ELG1 repair inhibitors: viability with MMS; shares compounds with ELG1 DNA repair; Cell viability with MMS, ELG1-dependent DNA repair; Potency, µM (titrated, usually from 46.1 µM), for the others: at the top dose activity change, negative = viability loss, hits mostly cytotoxic; actives 33% (n = 670);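 also: ELG1-luc HEK293T cells co-treated with 10 µM MMS; viability read 16 h after compound addition; % is scaled to controls: 0 for no effect and ±100 for the full control effect; nearly all actives have a fitted effect of over 60% in size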
# Cell viab unstim: affects unstimulated cell viability, ELG1 hit counter-screen | shares compounds with ELG1 DNA repair | cell viability counter-screen, unstimulated, luminescence | Potency, µM (series often up to 45.9 µM), for the others: top-dose activity change, negative = loss of viability, actives largely listed as cytotoxic | actives 8% (n = 900) | AID 624252;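 also: compound exposure lasted 16 hours before reading; % is scaled to controls: 0 for no effect and ±100 for the full control effect; nearly all actives have a fitted effect of over 55% in size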
# FLuc enzyme: inhibits purified firefly luciferase, counter-screen for ELG1 hits | shares compounds with ELG1 DNA repair | purified firefly luciferase, luminescence counter-screen | Potency, µM (doses to about 57.5 µM), without a hit: at the top dose activity, negative = inhibition, most hits filed as inhibitors | actives 10% (n = 350); also: % is scaled to controls: 0 for no effect and ±100 for the full control effect
# * marks the source's active call; other numbers are inactive results; i = inactive; ? = inconclusive; · = not tested or not shown. Shown are actives, neighbours in structure and some others; about 2.4% of the full set was active somewhere. Unless noted, calls follow the shape of the dose curve; as a rule, active = well fitted curve in the direction sought with a large enough effect; inconclusive = small, poorly fitted or top-dose-only effect, or another doubt; inactive = no such curve, though single readings can be large; an effect the other way counts as inactive or inconclusive. Potency is read from the fitted curve at half-maximal effect.
SMILES,ELG1 DNA repair,Rango release inh,PKM2 activator,Rango complex inh,Tb PFK block,PGK inhibitor,ELG1-Luc inh,ELG1 MMS Luc,ELG1 5-FU,ELG1 MMS cell,Cell viab unstim,others
COc1cccc(CCC(=O)N2CCC(n3nccc3NC(=O)CC(C)C)CC2)c1,12%,4%,·,-1%,2%,-4%,·,·,·,·,·,
c1ccc2c(Nc3nc(-c4ccncc4)nc4ccccc34)cccc2c1,?,-1%,6%,2%,-3%,1%,·,·,·,·,·,
CC1(C)CC2=C(CO1)C(=S)NC(c1ccccc1)N2CC1CCCO1 (stereo not drawn),6%,-21%,-2%,?,2%,-7%,·,·,·,·,·,
Cn1c(=O)oc2cc(S(=O)(=O)NCCC(=O)NC3CCCc4ccccc43)ccc21 (stereo not drawn),-2%,1%,-6%,1%,-2%,-3%,·,·,·,·,·,
Nc1cc(=O)[nH]c(SCc2ccc(Cl)cc2Cl)n1,4.1µM*,20%,·,5%,-4%,·,-12%,2.8µM*,6%,4µM*,-7%,
Cc1ccc(NS(=O)(=O)c2ccc3c(c2)NC(=O)CCS3)c(Br)c1,-2%,6%,·,-1%,1%,-4%,·,·,·,·,·,
C[C@H](CO)N1C[C@H](C)[C@@H](CN(C)C(=O)Nc2ccc(C(F)(F)F)cc2)Oc2c(NC(=O)Cc3ccccc3)cccc2C1=O,?,0%,·,-3%,0%,2%,2.5µM*,-3%,?,23%,8%,
O=C1CCN(Cc2ccccc2)C=C1c1ccc2ccccc2c1,?,?,·,0%,-2%,-8%,·,·,·,·,-2%,
COc1cc(C)c2c(=O)cc(-c3ccccc3)oc2c1,·,·,·,·,·,·,·,·,·,·,-6%,
CCc1nn(CC(=O)NCC(C)c2ccccc2)c(=O)c2cc3c(OC)cccc3n12 (stereo not drawn),·,·,·,·,·,-1%,·,·,·,·,·,
COc1ccc2c(c1OC)C(=O)N1c3ccccc3C(=O)N(c3ccccc3)C21 (stereo not drawn),?,-4%,-1%,3%,-2%,-2%,2.2µM*,5µM*,0%,?,?,ELG1 FLuc counter=-11%;FLuc enzyme=1%
CCOc1ccc(NC(=O)COc2ccc(C(=O)NCc3cccc(OC)c3)cc2OC)cc1,23%,5%,·,8%,2%,i,·,·,·,·,·,
COc1ccc(NC(=O)C2CCCN(S(=O)(=O)c3ccc(F)cc3)C2)cc1 (stereo not drawn),·,·,·,·,·,8%,·,·,·,·,·,
N#CCCn1cc(/C=C2\NC(=S)N(c3ccccc3)C2=O)c(-c2ccc(-c3ccccc3)cc2)n1,0%,-16%,-4%,-1%,0%,-7%,·,·,·,·,·,
Cc1cc2ncc(-c3ccccc3)nc2cc1C,?,-7%,·,3%,2%,·,·,·,·,·,?,
COc1ccc(C(=O)c2ccccc2)c2c(O)ccc(C(=O)c3ccccc3)c12,?,-5%,5%,-1%,-1%,-8%,5µM*,1.6µM*,-3%,2.2µM*,?,
COC(=O)Cn1c2[n+](c3ccccc31)CC(O)CS2 (stereo not drawn),?,-9%,0%,0%,2%,2%,23%,8%,-4%,-1%,-1%,ELG1 FLuc counter=8%;FLuc enzyme=2%
COc1cc(CC(=O)OCC(=O)N2C(C)CCCC2C)cc(OC)c1OC (stereo not drawn),0%,0%,·,0%,-6%,-4%,·,·,·,·,·,
Fc1ccc(-c2csc(=Nc3cccc(C(F)(F)F)c3)n2Cc2ccc3c(c2)OCO3)cc1,·,·,·,·,·,-1%,·,·,·,·,·,
COc1ccc(-c2noc(N3CCC(C(=O)Nc4ccccc4Cl)CC3)n2)cc1,?,40%,-24%,6%,-2%,-11%,·,·,·,·,·,
NC(=O)c1ccc(N2CCN(c3ccc(O)cc3)CC2)c([N+](=O)[O-])c1,4.1µM*,0%,20%,-1%,-21%,5%,6.3µM*,5%,?,?,-2%,
Cc1c(OCc2ccc([N+](=O)[O-])cc2)ccc2c3c(c(=O)oc12)CCC3,?,-1%,-1%,2%,0%,0%,·,·,·,·,1%,
CCCCn1c(N)c(-c2nc3ccccc3s2)c2c([N+](=O)[O-])nn(CC)c(=O)c21,?,-3%,-2%,0%,3%,-3%,·,·,·,·,·,
CCOC(=O)C1C(C(=O)OC)=C(c2ccc(OC)cc2)c2ccc(OC)cc2N1S(=O)(=O)C(F)(F)F (stereo not drawn),4.1µM*,39%,·,0%,0%,3%,5.6µM*,?,?,-8%,-17%,
CN(CC(=O)Nc1ccccc1Br)C(=O)c1ccc(-c2ccc(Cl)cc2)o1,0.37µM*,0%,2%,4%,0%,1%,?,22µM*,-8%,25µM*,?,ELG1 FLuc counter=16%;FLuc enzyme=21µM*
Cc1ccc(C(=O)CSc2nnc(COc3ccc(C#N)cc3)n2-c2ccccc2)cc1,2%,-6%,1%,-7%,-4%,-6%,·,·,·,·,·,

# Screening results (PubChem)
